Assay results published in PubChem BioAssay (NCATS).
Where “and” joins values, the source holds several entries; their conditions need not be identical. Equal entries are not always repeated. Results filed as inconclusive are left out. Unmarked numbers belong to inactive results. Calls come from the whole dose curve; as a rule, active = well fitted curve in the direction sought with a large enough effect; inconclusive = small, poorly fitted or top-dose-only effect, or another doubt; inactive = no such curve, though single readings can be large or run the other way.

assay: qHTS Assay for Identifying Gametocytocidal Compounds (AID 743244);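 note: actives lower the fluorescent signal which means gametocytes are killed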; settings: P. falciparum 3D7 stage III-V gametocytes, alamarBlue, 72 h; max response: active compounds read low
Procedure, shortened: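 Viability read-out was resazurin reduction (alamarBlue, 24 h) measured at Ex 525/Em 598 nm. Beforehand, late-stage (III-V) 3D7 P. falciparum gametocytes at 20,000 cells/well were incubated with compound 72 h at 37C under 5% CO2.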
% is set by controls: 0 for no effect and ±100 for the full control effect.

| SMILES | max response |
| --- | --- |
| CCCCC(O)c1ccccc1 (stereo not drawn) | -2.26% |
| CN1C(=O)C[C@@H](C(=O)N[C@@H](Cc2cnc[nH]2)C(=O)N2CCC[C@H]2C(N)=O)NC1=O | 5.88% |
| CC(/C=C/C=C(\C)C(=O)O[C@@H]1O[C@H](CO[C@@H]2O[C@H](CO)[C@@H](O)[C@H](O)[C@H]2O)[C@@H](O)[C@H](O)[C@H]1O)=C\C=C\C=C(C)\C=C\C=C(/C)C(=O)O[C@@H]1O[C@H](CO[C@@H]2O[C@H](CO)[C@@H](O)[C@H](O)[C@H]2O)[C@@H](O)[C@H](O)[C@H]1O | 5.1% |
| NC[C@H]1O[C@H](O[C@H]2[C@H](O)[C@@H](O[C@H]3O[C@H](CO)[C@@H](O)[C@H](N)[C@H]3O)[C@H](N)C[C@@H]2N)[C@H](N)C[C@@H]1O | -3.45% |
| CN[C@@H]1[C@H](O[C@H]2[C@H](O[C@H]3[C@H](O)[C@@H](O)[C@H](N=C(N)N)[C@@H](O)[C@@H]3N=C(N)N)O[C@@H](C)[C@]2(O)C=O)O[C@@H](CO)[C@H](O)[C@H]1O | 14.8% |
| CCCCCCCCCCCC(=O)OCC(O)CO (stereo not drawn) | 3.54% |
| CN1C(C(=O)Nc2ccccn2)C(=O)c2sc(Cl)cc2S1(=O)=O (stereo not drawn) | 11.6% |
| F[Si-2](F)(F)(F)(F)F | 2.76% |
| COc1ccc(/C=C/C(=O)O)cc1 | -1.23% |
| COC(=O)CC[C@H](N)C(=O)O | -4.69% |
| CCCCCCCCCCCCCC(=O)OCC(COP(=O)([O-])OCC[N+](C)(C)C)OC(=O)CCCCCCCCCCCCC (stereo not drawn) | 8.75% |
| C[C@@H](O)[C@H]1C(=O)N2C(C(=O)[O-])=C(SC3Cn4cnc[n+]4C3)[C@H](C)[C@H]12 (stereo partly drawn) | -4.53% |
| CC(=O)O[C@@H]1CC2CCC1(C)C2(C)C (stereo partly drawn) | 7.45% |
| O=C(CCCN1CCN2CCCC2C1)c1ccc(F)cc1 (stereo not drawn) | 7.46% |
| CCc1ncnc2cc(OC)c(OC)cc12 | -4.33% |
| O=C(NNCS(=O)(=O)O)c1ccncc1 | -7.51% |
| O=C1c2c(O)cccc2[C@H]([C@@H]2O[C@H](CO)[C@@H](O)[C@H](O)[C@H]2O)c2cc(CO)cc(O)c21 | -5.95% and -4.23% |
| O=C(CO)[C@@H](O)[C@H](O)[C@@H](O)C(=O)O | 23.9% |
| NC(=O)CC[C@@H]1NC(=O)[C@H](Cc2ccccc2)NC(=O)[C@H](Cc2ccc(O)cc2)NC(=O)[C@@H](N)CSSC[C@@H](C(=O)N2CCC[C@H]2C(=O)N[C@@H](CCCN=C(N)N)C(=O)NCC(N)=O)NC(=O)[C@H](CC(N)=O)NC1=O | -1.4% and -14.5% |

| SMILES | max response |
| --- | --- |
| CC(=O)N[C@@H]1C(O[C@H]2O[C@H](C(=O)O)C(O)[C@H](O)[C@H]2O)[C@H](O)[C@@H](CO)O[C@H]1O[C@@H]1C(C(=O)O)O[C@@H](O[C@H]2[C@H](O)[C@@H](CO)OC(O)[C@@H]2NC(C)=O)[C@H](O)[C@H]1O (stereo partly drawn) | -1.86% |
| CC(C)[C@@H]1CC[C@@H](C)C[C@H]1OC(=O)c1ccccc1O | 9.93% |
| COc1ccc(/C=C/C(=O)OCCC(C)C)cc1 | 3.66% |
| CC(C)N1CCN(c2ccc(OC[C@H]3CO[C@](Cn4cncn4)(c4ccc(Cl)cc4Cl)O3)cc2)CC1 | 3.43% |
| CCCCCCCCCCCCCCCCCC[N+](C)(C)CCC[Si](OC)(OC)OC | -8.48% |
| COc1ccc2nc(NC(=O)Nc3ccccc3)sc2c1 | -0.997% |
| C[C@]12CCC(=O)C[C@@H]1CC[C@@H]1[C@@H]2CC[C@]2(C)C=CC[C@@H]12 | -3.12% |
| C=CC[N+]1([C@H]2C[C@H]3[C@@H]4CC[C@H]5C[C@H](O)[C@@H](N6CCOCC6)C[C@]5(C)[C@H]4CC[C@]3(C)[C@H]2OC(C)=O)CCCC1 | -0.733% |
| C[C@@](Cc1ccc(O)c(O)c1)(NN)C(=O)O | -3.47% |
| OCCCNc1ccccc1 | -7.9% |
| CCCCCCCCCCCC(=O)OC[C@@H](O)C1OC[C@H](O)[C@H]1O (stereo partly drawn) | -8.97% |
| NC(=O)OCC(O)COc1ccc(Cl)cc1 (stereo not drawn) | 9.36% |
| COc1ccc(-c2noc(CC(=O)O)c2-c2ccc(OC)cc2)cc1 | 49.9% |
| O=C[C@H](O)[C@@H](O)[C@@H](O)[C@H](O)CO | -6.65% |
| C=N[C@@H](C(=O)N[C@@H]1C(=O)N2[C@@H]1SC(C)(C)[C@@H]2C(=O)O)c1ccccc1 | -0.476% |
| NC(Cc1ccccc1)C(=O)O (stereo not drawn) | 3.95% |
| CO[C@H]1C[C@H](O[C@@H]2/C(C)=C/C[C@@H]3C[C@@H](C[C@]4(CC[C@H](C)[C@@H](C5CCCCC5)O4)O3)OC(=O)[C@@H]3C=C(C)/C(=N/O)[C@H]4OC/C(=C\C=C\[C@@H]2C)[C@]43O)O[C@@H](C)[C@@H]1O | -14.2% |
| CC1(C)S[C@@H]2[C@H](NC(=O)C3(N)CCCCC3)C(=O)N2[C@H]1C(=O)O | 7.96% |
| CO/N=C(\C(=O)N[C@@H]1C(=O)N2C(C(=O)O)=C(CSc3nc(C)c(CC(=O)O)s3)CS[C@H]12)c1csc(N)n1 | 4.68% |
